Among the data in PubChem BioAssay (NCATS) are activity change, negative = inhibition, activity and Potency values, retold here.

Active and inactive are the calls of the source. Calls come from the whole dose curve.

Experiment in all cases: Confirmatory Screen for Target Class Profiling of Small Molecule Inhibitors of Methyltransferases (AID 1745852); for activity change, negative = inhibition: % is set by controls: 0 for no effect and ±100 for the full control effect
Experiment [1] has as its target Guanidinoacetate N-methyltransferase (Homo sapiens) (UniProt Q14353). Conditions: MTase-Glo luminescence, SAH detection, recombinant enzyme; activity change, negative = inhibition: at 57.3 µM (top of the series) unless noted; series mostly up to 57.3 µM.
Experiment [2] concerns the target Nicotinamide N-methyltransferase (Homo sapiens) (UniProt P40261). Conditions: MTase-Glo luminescence, SAH detection, recombinant enzyme; measured here: NNMT max response; stronger effect = lower value.
Experiment [3] addresses Phenylethanolamine N-methyltransferase (Homo sapiens) (UniProt P11086). The note with it: MTase-Glo luminescence, SAH detection, recombinant enzyme; measured here: PNMT max response; stronger effect = lower value.
Potency is the fitted concentration of half-maximal effect.

Nicotinamide N-methyltransferase (Homo sapiens), sequence (P40261 whole entry, looked up): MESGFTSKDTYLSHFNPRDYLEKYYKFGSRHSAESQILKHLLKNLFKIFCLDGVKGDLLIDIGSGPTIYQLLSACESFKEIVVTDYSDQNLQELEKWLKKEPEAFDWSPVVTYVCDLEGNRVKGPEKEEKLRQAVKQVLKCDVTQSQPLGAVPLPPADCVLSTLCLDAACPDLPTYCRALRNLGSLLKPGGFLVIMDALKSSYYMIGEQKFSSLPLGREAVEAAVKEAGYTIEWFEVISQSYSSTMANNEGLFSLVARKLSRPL
Phenylethanolamine N-methyltransferase (Homo sapiens), sequence (P11086 whole entry, looked up): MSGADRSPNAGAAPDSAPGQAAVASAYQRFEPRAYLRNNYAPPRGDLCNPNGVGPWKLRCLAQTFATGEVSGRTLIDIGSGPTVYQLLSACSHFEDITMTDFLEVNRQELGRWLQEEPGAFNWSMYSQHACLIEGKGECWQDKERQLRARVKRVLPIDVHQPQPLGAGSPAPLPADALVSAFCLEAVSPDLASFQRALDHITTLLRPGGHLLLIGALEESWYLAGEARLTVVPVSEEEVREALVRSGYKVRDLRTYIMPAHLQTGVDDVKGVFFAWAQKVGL

For `COc1cc2c(NC3CCN(CC4CCCCC4)CC3)nc(N3CCCN(C(C)C)CC3)nc2cc1OCCCN1CCCCC1`, the activity change, negative = inhibition in experiment [1] is -0.195%. Besides, the activity in experiment [2] is -18.7%; in experiment [3], -1.55%.
On the same counts, the results for `COc1cc(NC(=O)Nc2cccc(CNC(=O)O[C@H]3CCOC3)c2)ccc1-c1cnco1` are -0.888%, -9.19% and -5.11%.
In the case of `CC1(C)[C@@H](O)CC[C@]2(C)[C@H]3CC=C4[C@@H]5C[C@](C)(C(=O)O)CC[C@]5(C)CC[C@@]4(C)[C@]3(C)CC[C@@H]12`, the Potency in experiment [1] is 27.1 µM (active). In addition, the activity was -38.7% in experiment [2] and -42.7% in experiment [3].
With `C=C[C@H]1[C@H](O[C@@H]2O[C@H](CO)[C@@H](O)[C@H](O)[C@H]2O)OC=C(C(=O)OC)[C@H]1C/C=C(/C=O)[C@@H]1C(C(=O)OC)=CO[C@@H](O[C@@H]2O[C@H](CO)[C@@H](O)[C@H](O)[C@H]2O)[C@@H]1C=C`, in experiment [1], the activity change, negative = inhibition stood at 0% [at 19.1 µM]. The results for the activity in experiment [2] and in experiment [3] were 0% and 4.52%, respectively.
On the same counts, the results for `CCC(C)C(=O)OC1CC(O)C23C4OCC5(C(O)CC2C1(C)C(O)O4)C3C(=O)C(O)C1(C)C(O)(c2ccoc2)CC2OC251` (stereo not drawn) are -8.15% [at 19.1 µM], -4.23% and -2.09%.
On the same counts, the results for `CN(C)C/C=C/C(=O)Nc1cccc(C(=O)Nc2cccc(Nc3ncc(Cl)c(-c4c[nH]c5ccccc45)n3)c2)c1` are 1.16%, -56% and -9.06%.
Turning to `CCCNc1ccc2ncc(-c3ccc4[nH]ncc4c3)n2n1`, the Potency in experiment [1] was 8.57 µM (active). In addition, the activity in experiment [2] was -46%; in experiment [3], -45.4%.
`Cc1nc([C@](C)(O)CO)sc1-c1cnc(N)c(O[C@H](C)c2cc(F)ccc2-n2nccn2)c1`: the activity change, negative = inhibition in experiment [1] was -0.524%. Further, the activity was -12.8% in experiment [2] and -10.9% in experiment [3].
As for `COc1cc(C(=O)NC2CCN(C)CC2)ccc1Nc1ncc2c(n1)N(C1CCCC1)CC(F)(F)C(=O)N2C`, the Potency in experiment [1] was 27.1 µM (active). The activity in experiment [2] was -23.8%; in experiment [3] it was -20.9%.
On the same counts, the results for `NCCCNc1ccc(Nc2nccc(Nc3cc(C4CC4)[nH]n3)n2)cc1` are 27.1 µM (active), -57.6% and -35.6%.
On to `Cc1cc(Nc2ccc(NC(=O)c3ccc(Nc4ccnc5ccccc45)cc3)cc2)nc(N)n1`, for which the Potency in experiment [1] was 30.4 µM (active). In addition, the values for the activity in experiment [2] and in experiment [3] were -17.6% and -11.7%, respectively.
As for `CCc1c(-c2ccccc2)c(-c2ccccc2)nn1-c1ccccc1-c1cccc(OCC(=O)O)c1`, the activity change, negative = inhibition in experiment [1] is 0%. Besides, the activity is -56% in experiment [2] and -7.07% in experiment [3].
`CC(C)c1c2cc(-c3ccnc(NC4CCC(NC5CCOCC5)CC4)n3)ccc2nn1C` (stereo not drawn): the Potency in experiment [1] was 38.3 µM (active). Moreover, the activity in experiment [2] was -14.6%; in experiment [3], -25.7%.
The like results for `NC(=O)c1cnc(NCCc2ccc(O)c(Cl)c2)nc1NCc1ccccc1` were, in that order, 27.1 µM (active), -78.6% and -25.9%.
With `CN(C)c1nc(NC2CCC(NC(=O)c3ccc(F)c(F)c3)CC2)nc2ccccc12` (stereo not drawn), the activity change, negative = inhibition in experiment [1] was determined as 0.153%. Further, the results for the activity in experiment [2] and in experiment [3] were -27.9% and -21.7%, respectively.
On the same counts, the results for `CC1=C(CCC(C)O[C@@H]2O[C@H](CO)[C@@H](O)[C@H](O)[C@H]2O)C(C)(C)CCC1=O` (stereo partly drawn) are -3.78%, -4.03% and -0.201%.
On to `CCN(CC)c1ccc2c(O)c(C=Nc3ccc(CC(=O)O)c(-c4c5c(nc6ccccc46)CCC(C(=O)NN)C5)c3)c(=O)oc2c1` (stereo not drawn), for which the Potency in experiment [1] was 34.1 µM (active). Further, the activity in experiment [2] was -14%; in experiment [3] it was -22%.
Regarding `COc1cc(C(=O)OC[C@H]2O[C@@H](Oc3ccccc3/C=C/C(=O)O)[C@H](O)[C@@H](O)[C@@H]2O)cc(OC)c1OC`, in experiment [1], the activity change, negative = inhibition was -3.16% [at 29.8 µM]. Moreover, the activity in experiment [2] is -2.69%; in experiment [3], -3.5%.
The like results for `CC(O)(CC(=O)O)CC(=O)OCc1ccc(O[C@@H]2O[C@H](CO)[C@@H](O)[C@H](O)[C@H]2O)cc1` (stereo partly drawn) were, in that order, 2.07% [at 29.8 µM], 1.65% and 1.08%.
On the same counts, the results for `Cc1cc(O)c(-c2ccc([C@@H](C)CN(C)C)cc2)c2c1[nH]c(=O)c1sccc12` are -6.59%, -64.6% and -48.7%.
The like results for `Nc1nc(-n2cc(C(=O)O)c(=O)c3cc(F)c(N4CC(O)C4)c(Cl)c32)c(F)cc1F` were, in that order, 0.345%, -1.6% and -1.85%.
Turning to `CN(C)c1nc(NC2CCC(NCCc3ccc(Br)cc3OC(F)(F)F)CC2)nc2ccccc12` (stereo not drawn), the activity change, negative = inhibition in experiment [1] is -2.23%. In addition, the activity in experiment [2] is -85%; in experiment [3] it was -42.3%.
As for `N#Cc1ccc(-c2cnc3[nH]cc(NC(=O)c4cccnc4)c3c2)cc1`, the Potency entry in experiment [1] is “inactive”. The activity in experiment [2] was 2.51%; in experiment [3], -6.92%.
As for `COc1ccc(CCO[C@@H]2O[C@H](CO[C@@H]3OC[C@H](O)[C@H](O)[C@H]3O)[C@@H](O)[C@H](O)[C@H]2O)cc1`, the activity change, negative = inhibition in experiment [1] was found to be 2.09% [at 29.8 µM]. In addition, the values for the activity in experiment [2] and in experiment [3] were 1.01% and 1.06%, respectively.
On the same counts, the results for `C/C=C/c1cc(OC)c2c(c1)[C@@H](C)[C@@H](c1ccc(O)c(OC)c1)O2` are -6.75%, -7.01% and -5.03%.
Regarding `C=C[C@H]1[C@H](O[C@@H]2O[C@H](CO)[C@@H](O)[C@H](O)[C@H]2O)OC=C(C(=O)OC)[C@H]1CCOC(=O)c1cc(O)c(O)c(O)c1`, the activity change, negative = inhibition in experiment [1] turned out to be 1.49% [at 29.8 µM]. The activity in experiment [2] was 0.422%; in experiment [3] it was -11.3%.
